PLCb3 inh = inhibitors of human phospholipase C beta3; AID 720704; inhibition, % at 12.2 µM; 370,000 compounds, 0.18% hits; Purified PLC-beta3, fluorogenic substrate, fluorescence; in the data active = inhibition above about 11%
PLC-gamma1 inh = PLC-gamma1 (human) inhibition, primary screen. P19174. 370,000 compounds, 0.84% hits. purified PLC-gamma1, fluorogenic substrate, fluorescence. AID 720700. inhibition, % at 12.2 µM; in the data active = inhibition above about 9.5%
ADAM17 inh = ADAM17 inhibition, QFRET primary screen; inhibition, % at 6.95 µM; P78536; recombinant ADAM17, EDANS/DABCYL FRET peptide cleavage; AID 720648; 370,000 compounds, 0.83% hits;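 active = inhibition above the mean of compounds lying between control limits plus 3 SD, set per campaign, cut at about 8.5% in these data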
ADAM10 inh = inhibitors of human ADAM10 | inhibition, % at 7 µM | recombinant ADAM10, EDANS/DABCYL FRET peptide cleavage, 3 h | 370,000 compounds, 0.62% hits;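 active = inhibition above a per-campaign cutoff equal to the mean of compounds falling between control-based bounds plus 3 SD, cut at about 20% in these data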
KLK7 zymogen act = activates the human kallikrein-7 zymogen | activation, % at 7 µM | 370,000 compounds, 0.9% hits | P49862 | purified proKLK7, EDANS-DABCYL substrate fluorescence; 100% is mature enzyme control, 0% vehicle | AID 652039;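 active = activation above the mean of all tested compounds plus 3 SD, computed per campaign excluding outliers beyond control limits, cut at about 13% in these data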
Target sequence (P49862 whole entry, looked up): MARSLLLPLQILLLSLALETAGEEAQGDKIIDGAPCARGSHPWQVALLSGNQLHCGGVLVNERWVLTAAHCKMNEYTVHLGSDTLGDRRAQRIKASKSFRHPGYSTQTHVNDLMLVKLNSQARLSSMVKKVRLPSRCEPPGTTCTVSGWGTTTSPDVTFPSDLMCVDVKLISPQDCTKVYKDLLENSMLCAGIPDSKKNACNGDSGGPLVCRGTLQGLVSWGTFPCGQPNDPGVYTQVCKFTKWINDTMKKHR
ADAM10 confirm = human ADAM10 inhibition, confirmation | inhibition, % at 6.95 µM | shares compounds with ADAM10 inh | 2,100 compounds, 1% hits | ADAM10 QFRET peptide cleavage, EDANS fluorescence | AID 743208;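 active = inhibition above about 20% chosen separately for each screening run, limit read from the data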
ADAM17 counter = inhibits human ADAM17 in ADAM10 exosite counter-screen; inhibition, % at 6.95 µM; ADAM17 QFRET peptide cleavage, EDANS fluorescence; AID 743214; 2,100 compounds, 0.5% hits; shares compounds with ADAM10 inh;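 active = mean triplicate inhibition above the solvent-only control wells' mean plus 3 SD, cut at about 12% in these data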
Hits are given with their value; – = inactive; · = not tested or not shown. Most compounds without a hit are left out; they make up all but 2.9% or so of the library.

SMILES	PLCb3 inh	PLC-gamma1 inh	ADAM17 inh	ADAM10 inh	KLK7 zymogen act	ADAM10 confirm	ADAM17 counter
CCN(CC)C(=O)C1=C(C)N(CCCN2CCCC2=O)C(=O)C(CC(=O)NCc2ccco2)C1 (stereo not given)	–	–	–	–	–	·	·
C[C@@H]1CN([C@@H](C)CO)C(=O)c2cc(NS(C)(=O)=O)ccc2O[C@H]1CN(C)Cc1ccc(Oc2ccccc2)cc1	–	–	–	–	–	·	·
O=C(C1=C[C@H](c2csc3ccccc23)C[C@H](OCc2ccc(CO)cc2)O1)N1CCN(Cc2ccccc2)CC1	–	–	–	–	–	·	·
Cc1ccc(S(=O)(=O)NC(=O)C2(C)CCN2C(=O)C2CCCCC2)nc1 (stereo not given)	–	–	–	–	–	·	·
O=C(Nc1nc2ncccn2c1-c1ccc(C(F)(F)F)cc1)c1ccccc1	–	–	–	–	–	·	·
COc1ccc(NC(=S)Nc2cc(C)[nH]n2)cc1Cl	–	–	–	–	–	·	·
CN(C)S(=O)(=O)c1ccc(NC(=O)Cc2ccc(S(=O)(=O)N3CCOCC3)s2)cc1	–	–	–	–	–	·	·
CSc1ccc(S(=O)(=O)NCC(=O)OCC(=O)N(C)CC(=O)Nc2ccc(F)cc2)cc1[N+](=O)[O-]	–	–	–	–	–	·	·
CC(C)(C)S(=O)N1Cc2cc(C(=O)N[C@@H]3CCN(Cc4ccccc4)C3)nc(-c3cccc(-c4cc5ccccc5o4)c3)c2[C@@H]1CCO (stereo not given in full)	–	–	–	20	–	–	–
O=C(CSc1cn(CCNC(=O)c2ccccc2F)c2ccccc12)NCC1CCCO1 (stereo not given)	–	–	–	–	–	·	·
CCOC(=O)[C@@H]1[C@H]2COc3ccc(Br)cc3[C@H]2N2C(=O)N(c3ccc(F)cc3)C(=O)[C@]12C	–	–	–	25	–	–	–
CC1CN(C(=O)c2cc3ccccc3cc2O)CC(C)O1 (stereo not given)	–	–	–	–	–	·	·
COc1cccc(-c2csc3ncnc(Sc4nnnn4C)c23)c1	–	–	–	–	–	·	·
Nc1ccc2c(c1)Nc1ccccc1CC2	–	–	–	24	–	–	–
CCO[C@H]1OC(C(=O)NCc2ccccc2)=C[C@@H](c2cn(C(C)=O)c3ccccc23)[C@@H]1CCCO	–	–	–	26	–	–	–
Cc1ccccc1Nc1nc(Nc2ccccc2C)nc(SC2=NCCS2)n1	–	–	–	20	–	–	–
CCOC(=O)c1c(NC(=O)CSc2n[nH]c(-c3ccco3)n2)sc(C)c1C	–	–	–	22.4	–	–	–
O=C(N[C@@H]1C[C@@H]2O[C@@H](CO)CC[C@@H]2O[C@@H]1CCc1ccc(-c2ccccc2)cc1)c1cnccn1	–	–	–	–	–	·	·
CCC(C)Cn1cnc2c(Sc3c([N+](=O)[O-])ncn3C)nc(N)nc21 (stereo not given)	–	–	–	–	–	·	·
O=C(NC1CCCc2ccccc21)c1cccc(S(=O)(=O)N2CCN(c3ccccc3)CC2)c1 (stereo not given)	–	–	9.5	20	–	–	–
O=C(Nc1ccc([N+](=O)[O-])cc1)N1CCc2ccccc2C1	–	–	–	22	–	–	–
COc1ccc(-c2nc(CN3CCN(Cc4ccccc4)CC3)c(C)o2)cc1	–	–	–	79.5	–	–	–
COc1ccc(-c2n[nH]c(C)c2-c2ccc(Cl)cc2)c(O)c1	–	–	–	20	–	–	–
O=C(c1ccc([N+](=O)[O-])cc1)N1CCN(Cc2ccccc2)CC1	–	–	–	–	–	·	·
COC(=O)[C@]12C[C@H](CC(=O)NCc3cccc4ccccc34)C(=O)N(CCc3ccc(OC)c(OC)c3)C1=C[C@H](C(C)(C)C)O[C@@H]2C	–	–	–	22	–	–	–
CCC1(c2ccccc2)NC(=O)N(CC(=O)N(CC(=O)Nc2ccccc2C(F)(F)F)Cc2ccco2)C1=O (stereo not given)	–	–	–	80.8	–	–	–
C=CCN1C(=O)[C@@H](CC(=O)N2CCOCC2)[C@]2(C(=O)OC)CCCCC=C12	–	–	–	–	–	·	·
COc1cc(NC(=O)CN2C(=O)c3ccccc3Sc3ccc(C(=O)N4CCOCC4)cc32)cc(OC)c1OC	–	–	–	–	–	·	·

High-throughput results deposited in PubChem by The Scripps Research Institute Molecular Screening Center.
